Records with an inconclusive call do not appear. Activity calls are given as the source filed them. Unless noted, calls follow the shape of the dose curve; as a rule, active = well fitted curve in the direction sought with a large enough effect; inconclusive = small, poorly fitted or top-dose-only effect, or another doubt; inactive = no such curve, though single readings can be large; an effect the other way counts as inactive or inconclusive.

The target of experiment [1] is Transient receptor potential cation channel subfamily V member 1 (Homo sapiens) (UniProt Q8NER1). The experiment is described as follows: HTS Assay for Compounds that Act as Enhancers of the Vanilloid Receptor 1 (AID 488979). Also: 0% is about no effect. In a few lines:
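Calcium influx kinetics via Fluo-8 (480/520 nm) in TRPV1-expressing cells, 2000/well cultured overnight at 35.5C. Compound-alone read 3 min (agonist phase), followed by EC20 capsaicin challenge for 2 min (enhancer phase).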

In experiment [2] the target is Thyrotropin receptor (Homo sapiens) (UniProt P16473). Nature of the experiment: qHTS Assay for Antagonists of the Thyroid Stimulating Hormone Receptor (AID 488980). Also: series mostly up to about 58 µM; 0% is about no effect. The gist of the method:
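Cells expressing human TSHR (HEK293) are dispensed in HBSS/HEPES containing 70 uM RO 20-1724, compound is added, then TSH at EC80 (4 nM final). Antibody in lysis buffer follows, 30 minutes at room temperature before HTRF detection.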

In experiment [3] the target is D(1A) dopamine receptor (Homo sapiens) (UniProt P21728). The experiment is described as follows: HTS Assay for Allosteric Agonists of the Human D1 Dopamine Receptor: Primary Screen for Agonists (AID 488981). Also: 0% is about no effect. In a few lines: (§1)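 Calcium flux in an inducible, force-coupled HEK293 Trex D1 line (overnight at 30 C): agonist mode is the 180 s kinetic read after compound; potentiator mode is the following 180 s read after dopamine at EC20.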
Sequence of D(1A) dopamine receptor (Homo sapiens) (P21728 whole entry, looked up): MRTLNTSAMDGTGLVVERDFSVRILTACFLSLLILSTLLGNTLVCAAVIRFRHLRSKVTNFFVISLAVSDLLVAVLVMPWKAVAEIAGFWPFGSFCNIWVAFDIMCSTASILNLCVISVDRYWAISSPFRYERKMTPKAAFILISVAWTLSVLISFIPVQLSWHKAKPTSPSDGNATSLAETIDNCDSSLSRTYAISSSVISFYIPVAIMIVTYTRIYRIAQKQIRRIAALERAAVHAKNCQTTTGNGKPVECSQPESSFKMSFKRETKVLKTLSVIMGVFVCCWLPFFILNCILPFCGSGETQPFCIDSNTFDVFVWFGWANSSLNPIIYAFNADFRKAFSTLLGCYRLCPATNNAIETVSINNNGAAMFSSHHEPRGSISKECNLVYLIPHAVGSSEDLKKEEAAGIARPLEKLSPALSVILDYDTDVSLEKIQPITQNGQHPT

Experiment [4] shares this target. The experiment is described as follows: HTS Assay for Allosteric Agonists of the Human D1 Dopamine Receptor: Primary Screen for Antagonists (AID 488983).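 Also: calcium flux response to an EC80 dopamine challenge measured with no-wash dye; % is scaled to controls: 0 for no effect and ±100 for the full control effect; nearly all actives have a fitted effect of over 65% in size.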 In a few lines:
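Tetracycline-induced HEK293 T-REx D1 line, force-coupled to calcium flux, read with no-wash calcium dye. Compound added after 10 s baseline, read 180 s for agonism, then EC80 dopamine added and read a further 180 s.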

Experiment [5] can be described thus: Validation screen for small molecules that induce genotoxicity in human embryonic kidney (HEK293T) cells expressing luciferase-tagged ELG1 (AID 493106). Also: 0% is about no effect. In a few lines: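 HEK293T cells expressing luciferase-tagged ELG1, 2,000 cells/well, exposed to compound 16 hr at 37 °C, 5% CO2. Luciferase read after ONE-Glo, 30 min at room temperature; increased signal indicates genetic stress.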

Experiment [6] deals with ATPase family AAA domain-containing protein 5 (Homo sapiens) (UniProt Q96QE3). The experiment is described as follows: Validation screen for small molecules that inhibit ELG1-dependent DNA repair in human embryonic kidney (HEK293T) cells expressing luciferase-tagged ELG1 (AID 493107). Also: nearly all actives have a fitted effect of over 70% in size. Also: potency is read from the fitted curve at half-maximal effect. In a few lines: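 HEK293T cells expressing luciferase-tagged ELG1, 2,000 per well, treated with 5-fluorouridine plus compound for 16 h at 37 C. ONE-Glo luminescence after 30 min at room temperature reports ELG1 reporter level.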
Sequence of ATPase family AAA domain-containing protein 5 (Homo sapiens) (Q96QE3 whole entry, looked up, the tested form may be a part): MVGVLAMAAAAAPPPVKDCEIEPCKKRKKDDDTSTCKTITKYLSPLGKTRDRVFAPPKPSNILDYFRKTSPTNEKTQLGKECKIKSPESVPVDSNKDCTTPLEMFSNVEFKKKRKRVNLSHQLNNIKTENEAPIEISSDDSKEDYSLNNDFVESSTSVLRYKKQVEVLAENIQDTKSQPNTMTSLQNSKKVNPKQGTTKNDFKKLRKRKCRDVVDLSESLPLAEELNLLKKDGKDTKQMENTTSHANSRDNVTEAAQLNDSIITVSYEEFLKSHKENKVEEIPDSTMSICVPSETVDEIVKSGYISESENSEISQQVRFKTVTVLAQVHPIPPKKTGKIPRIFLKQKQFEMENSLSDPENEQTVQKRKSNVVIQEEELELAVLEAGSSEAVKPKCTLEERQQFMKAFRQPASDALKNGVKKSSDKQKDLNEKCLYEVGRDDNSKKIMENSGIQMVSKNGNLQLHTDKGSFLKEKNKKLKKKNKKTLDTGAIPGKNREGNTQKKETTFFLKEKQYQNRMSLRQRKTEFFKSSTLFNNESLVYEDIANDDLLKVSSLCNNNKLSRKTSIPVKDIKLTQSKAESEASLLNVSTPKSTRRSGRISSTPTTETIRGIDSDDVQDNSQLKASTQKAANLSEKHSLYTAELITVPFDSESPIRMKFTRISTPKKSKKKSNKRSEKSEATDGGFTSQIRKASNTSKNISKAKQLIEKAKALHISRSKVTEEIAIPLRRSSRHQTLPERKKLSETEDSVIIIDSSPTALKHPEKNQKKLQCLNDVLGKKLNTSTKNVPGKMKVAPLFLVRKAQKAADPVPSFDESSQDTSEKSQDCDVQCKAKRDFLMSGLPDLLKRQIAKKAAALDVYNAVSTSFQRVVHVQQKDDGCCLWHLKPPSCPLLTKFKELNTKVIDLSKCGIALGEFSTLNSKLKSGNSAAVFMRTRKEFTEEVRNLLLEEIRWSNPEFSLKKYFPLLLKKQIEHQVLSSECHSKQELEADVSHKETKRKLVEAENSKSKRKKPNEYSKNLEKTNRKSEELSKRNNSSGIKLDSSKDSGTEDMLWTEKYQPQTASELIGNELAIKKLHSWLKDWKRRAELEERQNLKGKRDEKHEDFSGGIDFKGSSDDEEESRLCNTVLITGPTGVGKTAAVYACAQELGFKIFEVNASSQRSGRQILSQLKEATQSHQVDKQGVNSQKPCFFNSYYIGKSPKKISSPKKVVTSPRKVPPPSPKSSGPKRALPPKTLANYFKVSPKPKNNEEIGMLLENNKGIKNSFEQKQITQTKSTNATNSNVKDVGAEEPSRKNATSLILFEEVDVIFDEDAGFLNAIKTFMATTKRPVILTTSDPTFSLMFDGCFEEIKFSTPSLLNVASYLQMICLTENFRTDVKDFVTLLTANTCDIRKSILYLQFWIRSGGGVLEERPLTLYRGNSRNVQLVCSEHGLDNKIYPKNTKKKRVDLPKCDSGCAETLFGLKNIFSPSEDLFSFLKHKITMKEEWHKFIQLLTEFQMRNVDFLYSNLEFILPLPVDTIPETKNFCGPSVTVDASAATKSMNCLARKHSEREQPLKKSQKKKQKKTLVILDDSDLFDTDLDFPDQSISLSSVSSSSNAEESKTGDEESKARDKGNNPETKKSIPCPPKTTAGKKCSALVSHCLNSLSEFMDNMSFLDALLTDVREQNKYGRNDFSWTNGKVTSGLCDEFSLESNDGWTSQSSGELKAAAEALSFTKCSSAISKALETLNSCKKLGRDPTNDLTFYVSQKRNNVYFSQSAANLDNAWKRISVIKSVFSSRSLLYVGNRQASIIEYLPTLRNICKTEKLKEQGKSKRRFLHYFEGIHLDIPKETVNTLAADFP

The target in experiment [7] is Thyrotropin-releasing hormone receptor (Homo sapiens) (UniProt P34981). Nature of the experiment: qHTS for Small Molecule Agonists and Allosteric Enhancers of Human TRH Receptor: Validation Screen for Agonists (AID 493127;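 active = calcium activation more than 3 SD above the typical response in the agonist read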; also: 0% is about no effect). The settings on record: TRH receptor agonist cell assay; at 2 µM; stronger effect = higher value. In a few lines: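 TRHR cells loaded with fluo-8 calcium dye; FDSS kinetic fluorescence (Ex 480/Em 530) read at 1 s/cycle after 23 nL compound addition. Agonist-mode calcium response recorded before the 10 nM TRH (EC20) addition.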
Sequence of Thyrotropin-releasing hormone receptor (Homo sapiens) (P34981 whole entry, looked up): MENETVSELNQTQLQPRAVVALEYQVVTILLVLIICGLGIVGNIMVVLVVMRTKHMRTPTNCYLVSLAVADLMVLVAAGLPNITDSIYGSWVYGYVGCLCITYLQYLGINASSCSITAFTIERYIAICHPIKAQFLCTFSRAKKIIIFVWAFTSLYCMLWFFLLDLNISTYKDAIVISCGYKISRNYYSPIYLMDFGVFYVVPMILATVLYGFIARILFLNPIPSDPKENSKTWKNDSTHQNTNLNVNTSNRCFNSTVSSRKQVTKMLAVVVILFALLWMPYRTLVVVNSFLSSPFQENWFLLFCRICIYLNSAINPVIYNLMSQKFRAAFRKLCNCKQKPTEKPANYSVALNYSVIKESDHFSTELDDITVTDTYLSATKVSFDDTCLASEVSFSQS
(In general: In qHTS, concentration-response curves come from the screen itself.)

Experiment [8] in a line: Nrf2 qHTS screen for inhibitors: Validation (AID 493153; active = well fitted inhibition curve with a large enough effect in the main read-out, with a control signal flat, not every such curve was filed as active). The settings on record: viability change: measured here: cytotoxicity max response. In a few lines:
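A549 cells carrying ARE-firefly luciferase reporter, 5000 cells/well in 5% FBS OPTI-MEM, treated with compound over a concentration series for 18-24 h at 37 C. Luciferase luminescence gave Nrf2 activity; CellTiter-Fluor fluorescence gave viability.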

Experiment [9] in a line: qHTS for Inhibitors of Cell Surface uPA Generation: Validation Assay (AID 493164). Also: 0% is about no effect. The gist of the method: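 RAW 264.7 cells (4000/well) were plated overnight, then exposed for 18 h at 37 C, 5% CO2 to compounds in a 7-point 1:5 titration (2.45 nM–38.3 uM final). Intracellular ATP was read by ATP-Lite luminescence.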
In experiment [10] the target is Galactokinase (Homo sapiens) (UniProt P51570). The experiment is described as follows: qHTS Validation Assay for Inhibitors of Human Galactokinase (GALK) (AID 493189). Also: 0% is about no effect. The gist of the method: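 Compounds were pin-transferred into ATP buffer, then GALK-galactose mix was added (final 5 nM enzyme, 100 uM galactose, 35 uM ATP). After 1 h at room temperature, remaining ATP was measured luminescently.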
Sequence of Galactokinase (Homo sapiens) (P51570 whole entry, looked up): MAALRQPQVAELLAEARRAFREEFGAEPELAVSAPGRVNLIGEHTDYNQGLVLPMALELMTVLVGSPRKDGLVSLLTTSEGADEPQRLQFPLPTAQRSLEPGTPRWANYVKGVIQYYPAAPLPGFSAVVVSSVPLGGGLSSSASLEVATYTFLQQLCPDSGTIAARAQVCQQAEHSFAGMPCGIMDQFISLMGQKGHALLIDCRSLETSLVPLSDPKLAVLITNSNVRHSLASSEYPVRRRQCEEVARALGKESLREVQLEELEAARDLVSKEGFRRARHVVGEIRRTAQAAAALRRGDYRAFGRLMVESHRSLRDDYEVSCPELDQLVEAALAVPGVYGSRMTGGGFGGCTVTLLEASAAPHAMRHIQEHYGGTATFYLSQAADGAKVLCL

Experiment [11] can be described thus: Validation screen for small molecules that induce DNA re-replication in SW480 colon adenocarcinoma cells (AID 504364). Also: 0% is about no effect. In a few lines:
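SW480 cells (250/well) exposed 48 h at 37 C, 5% CO2, then Hoechst-stained 40 min. Nuclear DNA content imaged by fluorescence scanning (405 nm excitation, 500-530 nm emission); re-replication scored as increased nuclei with elevated intensity.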

Experiment [12] concerns the target Peptidyl-prolyl cis-trans isomerase NIMA-interacting 1 (Homo sapiens) (UniProt Q13526). The experiment is described as follows: qHTS Validation Assay to Find Inhibitors of Pin1 (AID 504536; active = well fitted inhibition curve with a large enough effect in the polarisation, with a control signal flat, not every such curve was filed as active; the % refers to the polarisation;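 also: 0% = full Pin1 enzyme wells and -100% = no-enzyme wells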). In a few lines: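 Fluorescence polarization competition: compounds (titration) displace HiFluor-488-labeled Pin1-1b peptide from Pin1 (0.3 uM final) in pH 7.5 HEPES buffer with DTT, 10 min at room temperature; %Activity normalized to no-enzyme wells, curves fitted.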

Experiment [13] addresses Phosphoglycerate kinase, glycosomal (Trypanosoma brucei brucei) (UniProt P07378). Nature of the experiment: qHTS Validation Assay to Find Inhibitors of Phosphoglycerate Kinase (AID 504547).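 Also: control wells lack PGK and mark full inhibition.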 The gist of the method: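 Inhibition of the enzyme is judged by a Kinase-Glo Plus luminescent signal following a one-hour incubation at room temperature. Because 1,3-BPG is unstable, it is made in situ by GAPDH at 100nM final; no-PGK wells define the baseline.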

The target in experiment [14] is phosphoglycerate mutase (Leishmania major) (UniProt Q4Q090). The experiment is described as follows: qHTS Validation Assay to Find Inhibitors of Phosphoglycerate Mutase (AID 504548).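 Also: end-point luminescence from Kinase-GloPlus after the PGAM reaction; series mostly up to about 58 µM; % is scaled to controls: 0 for no effect and ±100 for the full control effect.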 In a few lines: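 L. major PGAM (1.25nM final) was added to substrate buffer and pinned compound, incubated 45 minutes at room temperature, then Kinase-GloPlus added; luminescence read after 10 minutes. Buffer: 100 mM TEA pH 7.6, 5 mM MgCl2, 0.01% Tween-20.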

Experiment [15] has as its target Ubiquitin carboxyl-terminal hydrolase 1 (Homo sapiens) (UniProt O94782). The experiment is described as follows: Inhibitors of USP1/UAF1: Pilot qHTS (AID 504865).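 Also: rhodamine fluorescence freed from ubiquitin-rhodamine substrate followed over time; top concentration of the series differs between compounds; % is scaled to controls: 0 for no effect and ±100 for the full control effect; nearly all actives have a fitted effect of over 35% in size.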 The gist of the method:
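Kinetic fluorescence assay: 1nM USP1/UAF1, 15 min compound preincubation, then 150nM Ub-Rho; 480/540 nm.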

The nature of experiment [16]: qHTS for Inhibitors of ATXN expression: Validation of Cytotoxic Assay (AID 588349). Also: % is scaled to controls: 0 for no effect and ±100 for the full control effect. The gist of the method:
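HEK293 cells treated with titrated compound for 72 hr at 37 degrees C; viability read as intracellular ATP by CellTiter Glo luminescence.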

A short description of experiment [17]: Inducers of the Endoplasmic Reticulum Stress Response (ERSR) in human glioma: Validation (AID 504836). Also: 0% is about no effect. The gist of the method:
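ERSR induction read as luciferase luminescence (Bright-Glo, 10 min at room temperature) in stably transfected human U87-MG glioma cells exposed to compounds for 16 h, using GRP78 as sensor.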

Experiment [18] addresses ATP-dependent 6-phosphofructokinase (Trypanosoma brucei brucei) (UniProt O15648). The experiment is described as follows: qHTS Assay to Find Inhibitors of T. brucei phosphofructokinase: hit validation (AID 492961).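 Also: luminescence reports ADP formed as PFK phosphorylates fructose-6-phosphate with ATP; series mostly up to about 51 µM; % is scaled to controls: 0 for no effect and ±100 for the full control effect.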 The gist of the method:
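Measures ADP output of PFK (1.25 nM) at 0.1 mM ATP, 0.5 mM F6P, pH 8.0 TEA buffer with 5 mM MgCl2. No-enzyme wells define full inhibition; uninhibited enzyme wells define zero.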

Experiment [19] addresses D(1A) dopamine receptor (Homo sapiens) (UniProt P21728). The experiment is described as follows: HTS Assay for Allosteric Agonists of the Human D1 Dopamine Receptor: Primary Screen for Potentiators (AID 488982). Also: 0% is about no effect. In a few lines: as §1

Sequence of Thyrotropin receptor (Homo sapiens) (P16473 whole entry, looked up): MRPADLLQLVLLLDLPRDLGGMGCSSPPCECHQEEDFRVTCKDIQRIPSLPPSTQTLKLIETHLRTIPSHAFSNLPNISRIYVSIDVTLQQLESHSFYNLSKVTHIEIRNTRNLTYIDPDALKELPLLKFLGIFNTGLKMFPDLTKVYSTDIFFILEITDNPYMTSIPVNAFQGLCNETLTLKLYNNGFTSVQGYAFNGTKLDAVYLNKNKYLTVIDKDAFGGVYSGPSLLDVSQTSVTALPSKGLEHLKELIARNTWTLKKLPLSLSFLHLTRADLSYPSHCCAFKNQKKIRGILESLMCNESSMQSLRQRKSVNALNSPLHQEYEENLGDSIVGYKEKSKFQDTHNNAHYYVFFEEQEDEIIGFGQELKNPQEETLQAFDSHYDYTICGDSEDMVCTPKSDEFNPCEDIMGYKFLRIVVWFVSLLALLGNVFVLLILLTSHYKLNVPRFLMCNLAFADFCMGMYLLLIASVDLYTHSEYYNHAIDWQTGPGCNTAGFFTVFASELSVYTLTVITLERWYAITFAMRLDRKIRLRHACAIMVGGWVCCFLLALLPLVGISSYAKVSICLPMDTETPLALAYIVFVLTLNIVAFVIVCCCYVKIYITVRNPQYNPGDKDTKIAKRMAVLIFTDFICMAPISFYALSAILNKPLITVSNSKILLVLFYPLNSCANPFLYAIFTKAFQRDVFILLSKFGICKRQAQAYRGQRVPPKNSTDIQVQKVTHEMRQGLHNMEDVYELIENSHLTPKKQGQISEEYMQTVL
Sequence of Transient receptor potential cation channel subfamily V member 1 (Homo sapiens) (Q8NER1 whole entry, looked up): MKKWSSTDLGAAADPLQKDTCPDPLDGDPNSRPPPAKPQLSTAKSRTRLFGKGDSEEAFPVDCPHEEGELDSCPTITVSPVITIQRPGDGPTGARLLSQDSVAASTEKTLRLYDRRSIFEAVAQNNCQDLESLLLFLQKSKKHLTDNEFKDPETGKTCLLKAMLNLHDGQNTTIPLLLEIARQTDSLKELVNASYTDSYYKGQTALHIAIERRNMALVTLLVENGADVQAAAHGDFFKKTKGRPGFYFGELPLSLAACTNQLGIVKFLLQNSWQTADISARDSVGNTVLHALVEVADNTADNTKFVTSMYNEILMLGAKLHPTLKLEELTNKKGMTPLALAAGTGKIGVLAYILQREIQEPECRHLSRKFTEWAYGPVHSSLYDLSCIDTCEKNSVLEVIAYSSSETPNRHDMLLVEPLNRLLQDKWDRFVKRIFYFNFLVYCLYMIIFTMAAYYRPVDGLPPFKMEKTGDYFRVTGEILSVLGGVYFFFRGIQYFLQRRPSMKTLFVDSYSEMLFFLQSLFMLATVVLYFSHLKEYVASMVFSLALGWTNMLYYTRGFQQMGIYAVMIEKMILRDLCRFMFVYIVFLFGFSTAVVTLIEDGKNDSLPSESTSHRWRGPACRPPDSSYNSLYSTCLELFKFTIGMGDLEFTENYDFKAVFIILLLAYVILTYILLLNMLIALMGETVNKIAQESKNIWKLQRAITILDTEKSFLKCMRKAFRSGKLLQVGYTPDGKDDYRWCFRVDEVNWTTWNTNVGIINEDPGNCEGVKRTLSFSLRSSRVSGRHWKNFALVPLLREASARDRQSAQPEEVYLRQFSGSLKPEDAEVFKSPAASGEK
Sequence of Peptidyl-prolyl cis-trans isomerase NIMA-interacting 1 (Homo sapiens) (Q13526 whole entry, looked up): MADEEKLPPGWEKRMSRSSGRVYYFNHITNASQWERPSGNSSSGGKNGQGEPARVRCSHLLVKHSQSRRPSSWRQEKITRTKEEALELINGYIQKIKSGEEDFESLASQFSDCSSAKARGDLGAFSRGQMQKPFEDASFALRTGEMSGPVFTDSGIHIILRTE

`NC(CP(=O)(O)O)C(=O)O` (configuration not stated): the outcome in experiment [1], in experiment [2], in [5], in experiment [8], in [9] and in experiment [10] was inactive. Besides, the call in experiment [11], in [12], in experiment [13], in [14] and in [16] was inactive. The Potency entry in experiment [3], in experiment [4], in [6] and in experiment [15] was “inactive” each time. In addition, the activation in experiment [7] was -3.19% (inactive). In addition, the viability change in experiment [8] is -2.21%.
Regarding `NC(N)=NOCCC(N)C(=O)O` (configuration not stated), the result in experiment [1], in experiment [2], in [5], in experiment [8], in experiment [9] and in [10] was inactive. For the same molecule, the result in [11], in [12], in experiment [13], in [14] and in experiment [16] was inactive. Moreover, the Potency result in [3], in [4], in [6], in [17] and in experiment [15] was “inactive” throughout. Further, the activation in experiment [7] is 0.375% (inactive). The viability change in experiment [8] amounted to 0.756%.
In the case of `O=C(O)Cc1cnc[nH]1`, the outcome in experiment [1], in experiment [2], in experiment [5], in experiment [8], in experiment [9] and in [10] was inactive. Besides, the molecule was classed as inactive in experiment [11], in [12], in [13], in [14] and in [16]. For the same molecule, the Potency entry in experiment [3], in [4], in experiment [6], in [17] and in experiment [15] was “inactive” in each case. Also, the activation in experiment [7] was 0.875% (inactive). In addition, in experiment [8], the viability change was -0.284%.
For the molecule `CCCN1CCC[C@H](c2cccc(O)c2)C1`, the outcome in [1], in [2], in experiment [5], in experiment [8], in experiment [9] and in [10] was inactive. In addition, the outcome in experiment [11], in experiment [13], in [14] and in experiment [16] was inactive. The Potency result in experiment [3], in experiment [4], in [18], in experiment [6], in experiment [17] and in experiment [15] was “inactive” throughout. In addition, the activation in experiment [7] was 2.19% (inactive). In addition, the viability change in experiment [8] was 1.24%.
On to `C[C@]12N[C@H](Cc3ccccc31)c1ccccc12`, for which the result in experiment [1], in experiment [2], in [19], in experiment [5], in [8] and in experiment [9] was inactive. Also, the outcome in experiment [10], in [11], in [12], in experiment [13], in experiment [14] and in experiment [16] was inactive. Besides, the Potency result in [3], in experiment [4], in [6] and in experiment [15] was “inactive” throughout. Moreover, the viability change in experiment [8] amounted to 0.285%.
Take `O=C(O)[C@@H]1CCN1`: the result in experiment [1], in experiment [2], in [19], in [5], in experiment [8] and in experiment [9] was inactive. The result in experiment [10], in [11], in experiment [12], in experiment [13], in experiment [14] and in experiment [16] was inactive. Besides, the Potency entry in experiment [3], in experiment [4], in [6], in [17] and in experiment [15] was “inactive” in each case. The activation in experiment [7] is 0.75% (inactive). In addition, the viability change in [8] came out at 8.8%.
As to `CC[C@@]1(O)C(=O)OCc2c1cc1n(c2=O)Cc2cc3ccccc3nc2-1`, the outcome in [1], in experiment [2], in [5], in experiment [9], in [10] and in experiment [11] was inactive. The molecule was classed as inactive in [12], in experiment [13] and in [14]. Also, the Potency result in experiment [3], in experiment [4], in [17] and in experiment [15] was “inactive” in each case. Also, the Potency in experiment [6] is 461 nM (active). The activation in [7] was -0.188% (inactive).

Source of the values: PubChem BioAssay (NCATS).
